PubChem BioAssay
A number with no mark means an inactive call. For some assays here: Measured potencies and affinities stand elsewhere. Active and inactive are the calls of the source. Unless noted, the rule behind the calls is not given here.

Columns and labels:
[1] = antimalarial activity against Dd2 strain (AID 2302;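 active = growth inhibition above 50% at the single 2 µM test dose, taken to imply half-maximal potency below 2 µM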;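 note: 0% = DMSO untreated growth and 100% = chloroquine plus artemisinin killed control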); conditions: P. falciparum Dd2 in RBCs, LDH growth readout, 72 h; at 2 µM; stronger effect = higher value
[2] = HepG2 cytotoxicity, primary screen, cytotoxicity control for P. falciparum antimalarial project, cell-based, ATP luminescence (AID 2303;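 active = inhibition above 50%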;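 note: 0% = DMSO wells and 100% = digitonin-killed cells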); conditions: HepG2 viability, 24-48 h, at 10 µM, stronger effect = higher value
[3] = target: L-lactate dehydrogenase (Plasmodium falciparum (isolate CDC / Honduras)) (UniProt Q27743); test: PfLDH activity inhibition – cell lysate, 3D7 strain, counter-screen for P. falciparum growth inhibition project (AID 2304);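 note: 0% = vehicle and 100% = reference inhibitor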; conditions: P. falciparum 3D7 crude extract, LDH APAD/NBT absorbance; at 2 µM; stronger effect = higher value
[4] = inhibition of 3D7 malaria parasite growth – strain 3D7 (AID 2306);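 note: 0% = DMSO wells and 100% = chloroquine plus artemisinin control wells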; conditions: P. falciparum 3D7 erythrocytic growth, LDH absorbance, 72 h; at 2 µM; stronger effect = higher value
[5] = target: Calcium-dependent protein kinase 1 (Plasmodium falciparum (isolate 3D7)) (UniProt P62344); test: PfCDPK1 kinase inhibitors, biochemical, TCAMS library (AID 1159585; cut-off not given, nearly all actives have IC50 up to about 0.98 µM;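 note: inhibitors leave more ATP so luminescence rises with inhibition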); conditions: recombinant PfCDPK1, Kinase-Glo ATP depletion luminescence
[6] = target: Plasmodium falciparum protein kinase 6 (PK6, PF3D7_1337100) (UniProt Q8IDW1); test: PfPK6 kinase inhibitors, biochemical, TCAMS library (AID 1159586); conditions: recombinant PfPK6, Kinase-Glo ATP depletion luminescence
[7] = target: Protein kinase 7 (PK7), Plasmodium falciparum 3D7 (PF3D7_0213400) (UniProt Q7YTF7); test: inhibition of Plasmodium PK7 catalytic activity – biochemical, TCAMS antimalarial set, Kinase-Glo luminescence (AID 1159587); conditions: recombinant PfPK7, Kinase-Glo ATP depletion luminescence
[8] = target: Calcium-dependent protein kinase 4 (Plasmodium falciparum (isolate 3D7)) (UniProt Q8IBS5); test: PfCDPK4 kinase inhibitors, biochemical, TCAMS library (AID 1159588; cut-off not given, nearly all actives have IC50 up to about 0.91 µM); conditions: recombinant PfCDPK4, Kinase-Glo ATP depletion luminescence
Calcium-dependent protein kinase 4 (Plasmodium falciparum (isolate 3D7)), sequence (Q8IBS5 whole entry, looked up): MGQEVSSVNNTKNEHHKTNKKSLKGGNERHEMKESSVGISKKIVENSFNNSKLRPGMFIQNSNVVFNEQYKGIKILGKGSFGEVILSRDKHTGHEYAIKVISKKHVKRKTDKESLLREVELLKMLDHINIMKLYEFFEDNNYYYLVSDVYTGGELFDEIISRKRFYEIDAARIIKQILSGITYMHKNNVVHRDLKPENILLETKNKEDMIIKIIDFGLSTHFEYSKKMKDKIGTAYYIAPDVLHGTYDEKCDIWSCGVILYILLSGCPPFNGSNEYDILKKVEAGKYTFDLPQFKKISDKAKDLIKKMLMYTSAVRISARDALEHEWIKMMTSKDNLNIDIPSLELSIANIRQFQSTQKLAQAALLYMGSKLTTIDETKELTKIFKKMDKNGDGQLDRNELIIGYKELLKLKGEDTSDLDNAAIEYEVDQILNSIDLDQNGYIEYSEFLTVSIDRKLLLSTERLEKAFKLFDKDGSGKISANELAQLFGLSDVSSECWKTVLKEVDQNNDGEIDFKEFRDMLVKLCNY

Plasmodium falciparum protein kinase 6 (PK6, PF3D7_1337100), sequence (Q8IDW1 1-305): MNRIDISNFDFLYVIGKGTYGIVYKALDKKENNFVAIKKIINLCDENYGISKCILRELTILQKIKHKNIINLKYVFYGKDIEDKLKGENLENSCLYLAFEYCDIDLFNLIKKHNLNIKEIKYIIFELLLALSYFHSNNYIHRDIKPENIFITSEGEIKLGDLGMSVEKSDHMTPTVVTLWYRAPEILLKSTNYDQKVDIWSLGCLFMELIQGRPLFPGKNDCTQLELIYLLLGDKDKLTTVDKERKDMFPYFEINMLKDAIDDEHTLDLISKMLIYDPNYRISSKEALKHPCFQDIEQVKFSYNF
L-lactate dehydrogenase (Plasmodium falciparum (isolate CDC / Honduras)), sequence (Q27743 whole entry, looked up): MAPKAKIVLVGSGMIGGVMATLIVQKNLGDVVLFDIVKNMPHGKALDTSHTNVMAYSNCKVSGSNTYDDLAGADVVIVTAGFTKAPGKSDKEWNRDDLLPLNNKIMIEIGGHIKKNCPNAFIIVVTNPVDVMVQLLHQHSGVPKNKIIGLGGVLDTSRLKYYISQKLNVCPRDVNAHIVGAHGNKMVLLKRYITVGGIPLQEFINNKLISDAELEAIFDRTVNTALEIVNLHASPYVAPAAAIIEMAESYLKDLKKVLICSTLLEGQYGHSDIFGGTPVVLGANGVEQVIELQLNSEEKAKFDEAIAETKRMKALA
Calcium-dependent protein kinase 1 (Plasmodium falciparum (isolate 3D7)), sequence (P62344 whole entry, looked up): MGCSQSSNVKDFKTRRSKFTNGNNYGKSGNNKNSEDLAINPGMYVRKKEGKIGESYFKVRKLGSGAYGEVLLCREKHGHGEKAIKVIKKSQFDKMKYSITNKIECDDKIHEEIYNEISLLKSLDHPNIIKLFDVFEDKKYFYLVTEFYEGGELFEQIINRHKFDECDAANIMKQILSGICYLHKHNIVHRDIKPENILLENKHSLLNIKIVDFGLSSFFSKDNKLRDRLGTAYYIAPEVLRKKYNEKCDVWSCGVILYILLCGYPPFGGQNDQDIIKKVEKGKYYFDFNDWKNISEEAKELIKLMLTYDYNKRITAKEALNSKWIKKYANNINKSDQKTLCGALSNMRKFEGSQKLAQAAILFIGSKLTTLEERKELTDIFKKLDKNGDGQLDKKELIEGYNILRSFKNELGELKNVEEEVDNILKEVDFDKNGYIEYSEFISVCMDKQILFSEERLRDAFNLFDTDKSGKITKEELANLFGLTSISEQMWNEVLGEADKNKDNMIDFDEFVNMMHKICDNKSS
Protein kinase 7 (PK7), Plasmodium falciparum 3D7 (PF3D7_0213400), sequence (Q7YTF7 1-343): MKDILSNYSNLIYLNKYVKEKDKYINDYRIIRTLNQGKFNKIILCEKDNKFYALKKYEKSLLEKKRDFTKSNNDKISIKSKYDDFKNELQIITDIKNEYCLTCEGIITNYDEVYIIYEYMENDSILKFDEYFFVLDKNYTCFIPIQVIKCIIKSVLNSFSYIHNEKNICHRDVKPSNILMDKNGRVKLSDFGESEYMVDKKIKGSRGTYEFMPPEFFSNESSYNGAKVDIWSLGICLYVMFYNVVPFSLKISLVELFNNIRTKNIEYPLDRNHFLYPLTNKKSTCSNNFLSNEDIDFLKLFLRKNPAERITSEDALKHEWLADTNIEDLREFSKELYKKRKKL

SMILES | growth inhibition [1] | inhibition [2] | inhibition [3] [%] | growth inhibition [4] | outcome [5] | outcome [6] | outcome [7] | outcome [8]
COc1ccc(S(=O)(=O)NCC2CCCN(CCCCCNC(=O)/C=C/c3ccc(Cl)c(Cl)c3)C2)cc1 (stereo not given) | 1% | 53% (active) | 1 | 81% (active) | inactive | inactive | inactive | inactive
Nc1ccc(-c2csc(Nc3ccncc3)n2)cc1 | 50% (active) | 12% | -3 | 95% (active) | inactive | inactive | inactive | inactive
O=C(Nc1cccc(CN2CCCN(Cc3ccc(O)cc3)CC2)c1)c1cc2ccccc2o1 | 62% (active) | 10% | 0 | 95% (active) | inactive | inactive | inactive | inactive
Cc1cc(C2CCN(CCCCNC(=O)c3ccc(-c4ccc(C(F)(F)F)cc4)cc3)CC2)c(C)cc1OCC(N)=O | 44% | 34% | -7 | 91% (active) | inactive | inactive | inactive | inactive
CCN(CCN(C)C)Cc1ccc(-c2ccc(NS(=O)(=O)c3cccc4cccnc34)cc2)cc1 | 57% (active) | 16% | 1 | 91% (active) | inactive | inactive | inactive | inactive
CCCc1cc(NCC)nc(Nc2ccc(F)cc2)n1 | 36% | 16% | -1 | 86% (active) | inactive | inactive | inactive | inactive
Cc1c(N=O)cc(C(C)(C)C)c(O)c1C(=O)Nc1ccc([N+](=O)[O-])cc1Cl | 98% (active) | 72% (active) | 1 | 100% (active) | inactive | inactive | inactive | inactive
CC(C)COc1ccc(Cl)cc1Nc1nc(-c2nc3ccccc3[nH]2)cs1 | 29% | 2% | 0 | 96% (active) | inactive | inactive | inactive | inactive
CCN(CC)CCN(Cc1ccc(-c2ccc(C(F)(F)F)cc2)cc1)C(=O)Cn1c(CCc2c(F)cccc2F)nc(=O)c2ccccc21 | 61% (active) | 36% | -3 | 102% (active) | inactive | inactive | inactive | inactive
O=C1OC2(CCN(C(=O)c3ccc(-n4cnnn4)cc3)CC2)CN1Cc1ccc(Cl)c(Cl)c1 | 70% (active) | 11% | -7 | 97% (active) | inactive | inactive | inactive | inactive
CCOC(=O)c1cc(C(=O)NCCCCN2CCC(c3ccc4c(c3OC)CCCC4)CC2)ccc1-c1ccc(C(F)(F)F)cc1 | 60% (active) | 100% (active) | -3 | 101% (active) | inactive | inactive | inactive | inactive
Cc1cc(NC(=O)NCCN2CCC(NS(=O)(=O)c3cccc(Br)c3)C2)c2ccccc2n1 (stereo not given) | 58% (active) | 0% | -2 | 99% (active) | inactive | inactive | inactive | inactive
CC(C)(C)OC(=O)C1CCCN(Cc2ccc(-c3cccc(-c4nc5ccccc5[nH]4)c3)cc2)C1 (stereo not given) | 27% | 37% | 4 | 93% (active) | inactive | inactive | inactive | inactive
O=C(NCc1ccccc1)c1ccc(C(=O)NCC2CNCCO2)cc1 (stereo not given) | -1% | 4% | -4 | 92% (active) | inactive | inactive | inactive | inactive
Cc1cc(I)ccc1Nc1nc2nonc2nc1Nc1ccc(I)cc1C | 96% (active) | 78% (active) | -2 | 100% (active) | inactive | inactive | inactive | inactive
CCC[C@@H]([C@@H](CC1CCCCC1)C(=O)N[C@H](C(=O)Nc1nccs1)[C@H](C)O)N(O)C=O | 75% (active) | -4% | -5 | 99% (active) | inactive | inactive | inactive | inactive
COCCNCc1cccc(C#Cc2cc3ncnc(Nc4ccc(OCc5cccc(F)c5)c(Cl)c4)c3s2)n1 | 52% (active) | 35% | -4 | 99% (active) | inactive | inactive | inactive | inactive
COc1cc(-c2ccc(-c3cnc(N)nc3OC)[nH]2)cc(OC)c1OC | 54% (active) | -3% | -2 | 101% (active) | inactive | inactive | inactive | inactive
Cc1ccc(NC(=O)C2CCC2)cc1-c1ccc(C(=O)NCC2CC2)cc1 | 3% | 13% | 3 | 98% (active) | inactive | inactive | inactive | inactive
Cc1ccc2cc(NC(=O)c3cccc(C(=O)Nc4ccc5nc(C)ccc5c4)n3)ccc2n1 | 23% | 21% | 4 | 92% (active) | inactive | inactive | inactive | inactive

SMILES | growth inhibition [1] | inhibition [2] | inhibition [3] [%] | growth inhibition [4] | outcome [5] | outcome [6] | outcome [7] | outcome [8]
Cc1ccc(OCC2CCN(c3ncc(C(=O)NCCCN4CCCC4=O)cc3Cl)CC2)cc1 | 71% (active) | 7% | 0 | 94% (active) | inactive | inactive | inactive | inactive
COc1csc2cc(Br)ccc12 | -5% | 6% | -3 | 101% (active) | inactive | inactive | inactive | inactive
Nc1c(Cl)cc(C(O)CNCCCCCCOCCc2ccc(CO)s2)cc1Cl (stereo not given) | 71% (active) | 1% | -2 | 86% (active) | inactive | inactive | inactive | inactive
CC(CN(C)C)C(=O)Nc1cccc(-c2ccc(-c3nc4ccc(F)cc4[nH]3)s2)c1 (stereo not given) | 99% (active) | 3% | -6 | 100% (active) | inactive | inactive | inactive | inactive
O=[N+]([O-])c1cccc(C=NNc2ccnc3ccc(C(F)(F)F)cc23)c1 | 35% | -6% | -2 | 96% (active) | inactive | inactive | inactive | inactive
CC(C)c1sc(N2CCN(C)CC2)nc1C(=O)Nc1cccc2c1CCCC2 | 50% (active) | 3% | -1 | 98% (active) | inactive | inactive | inactive | inactive
CCCCCCN1CCC(NCc2cccc3ccccc23)CC1 | 12% | 21% | 0 | 95% (active) | inactive | inactive | inactive | inactive
CSc1ccc2ccccc2c1CNCCCCCCNCc1c(SC)ccc2ccccc12 | 74% (active) | 83% (active) | 3 | 99% (active) | inactive | inactive | inactive | inactive
CCOC(=O)CN1Cc2cc(NCc3ccc4ccc5nc(C)[nH]c(=O)c5c4c3)ccc2C1=O | 91% (active) | 40% | 1 | 84% (active) | inactive | inactive | inactive | inactive
CC(Cc1ccc(CNC(=O)NCc2ccc(CC(C)NCCc3cccc(Cl)c3)cc2)cc1)NCCc1cccc(Cl)c1 (stereo not given) | 44% | 100% (active) | -4 | 100% (active) | inactive | inactive | inactive | inactive
c1ccc(CN2CCC(NCc3ccc(-c4cccc(CNC5CCCC5)c4)cc3)CC2)cc1 | 100% (active) | 55% (active) | -8 | 101% (active) | inactive | inactive | inactive | inactive
c1ccc(COc2ccc(Nc3ncnc4ccc(-c5ccc(CN6CCSCC6)o5)cc34)cc2)cc1 | 4% | 4% | 4 | 94% (active) | inactive | inactive | inactive | inactive
O=C(Cn1c(CCc2cccc(F)c2F)nc(=O)c2ccccc21)N(Cc1ccc(-c2ccc(C(F)(F)F)cc2)cc1)C1CCN(C2CCOCC2)CC1 | 76% (active) | 97% (active) | -2 | 101% (active) | inactive | inactive | inactive | inactive
CCCNCc1ccc(-c2ccc(CN(CC3CCCO3)C(=O)C3CC(=O)c4ccccc43)cc2)nc1 (stereo not given) | 65% (active) | 0% | 3 | 101% (active) | inactive | inactive | inactive | inactive
O=C(C=Cc1ccc(Cl)c(Cl)c1)NC1CCN(CCc2ccccc2)CC1 | 13% | 6% | -8 | 97% (active) | inactive | inactive | inactive | inactive
C#CCCC(=O)Nc1cccc(-c2cccc(-c3nc4c(C)cccc4[nH]3)c2)c1 | 29% | 30% | -3 | 97% (active) | inactive | inactive | inactive | inactive
Cc1cc(-c2cccc(CNCc3ccccc3)c2)ccc1S(=O)(=O)NCCN1CCCC1 | 58% (active) | 40% | 1 | 98% (active) | inactive | inactive | inactive | inactive
COc1ccc2[nH]cc(C3CCN(CCCCNC(=O)c4ccc(NC(=O)c5ccc(Cl)cc5)cc4)CC3)c2c1 | 16% | 17% | 3 | 98% (active) | inactive | inactive | inactive | inactive
c1ccc(-c2nc(Nc3ccncc3)sc2-c2ccccc2)cc1 | 18% | -5% | 1 | 97% (active) | inactive | inactive | inactive | inactive
Cc1noc(-c2ccc3c(c2)CCN(CCC2CCC(NC(=O)/C=C/c4ccc(F)cc4)CC2)CC3)n1 (stereo not given) | 39% | 44% | 3 | 91% (active) | inactive | inactive | inactive | inactive
